Most compounds without a hit are left out; they make up all but 9.3% or so of the library.
Rab9 promoter act – qHTS Assay for Rab9 Promoter Activators; Huh7 Rab9 promoter-luciferase reporter, luminescence, 24 h; Potency, µM (highest dose often 9.22 µM), without a hit: top-dose activation, negative = inhibition, actives largely listed as activators; 320,000 compounds, 2.8% hits; AID 485297, 2010; note: % of control where 0% means no effect; nearly all actives have a fitted effect of over 60% in size
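Quantitative HTS format; Huh7 Rab9-luciferase reporter cells (1500/well) receive compound 2 h post-plating, incubate 24 h at 37 °C, then get luciferase reagent for 10 min before luminescence reading.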
ELG1 genotox – qHTS screen for small molecules that induce genotoxicity in human embryonic kidney (HEK293T) cells expressing luciferase-tagged ELG1. HEK293T ELG1-luciferase reporter, luminescence, 16 h. AID 504466, 2011. Potency, µM (series often up to 46 µM), inactives show at the highest dose activity change, positive = activation, usual class: activators. 330,000 compounds, 1.3% hits; note: % of control where 0% means no effect; nearly all actives have a fitted effect of over 60% in size
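HEK293T cells expressing luciferase-tagged ELG1 were treated with compound or DMSO for 16 hr at 37°C. Luciferase activity was then read after 30 min with ONE-Glo at room temperature; rising signal flags genetic stress.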
NPC1 prom act – qHTS Assay for NPC1 Promoter Activators; Huh7 NPC1 promoter luciferase reporter, 24 h; Potency, µM (top dose mostly 9.22 µM), for the others: top-dose activation, most hits filed as activators; 320,000 compounds, 2.4% hits; AID 485313, 2010; note: % of control where 0% means no effect; nearly all actives have a fitted effect of over 60% in size
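Luminescence read-out of NPC1 promoter-driven luciferase in stably transfected Huh7 cells; compounds delivered in DMSO and left 24 h at 37C, 5% CO2, qHTS titration format.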
FLuc counter – qHTS profiling assay for firefly luciferase inhibitor/activator using purifed enzyme and Km concentrations of substrates (counterscreen for miR-21 project); AID 588342, 2011; 360,000 compounds, 6.9% hits; Luciferin 4-monooxygenase (Photinus pyralis), P08659; purified FLuc, Km substrates, luminescence inhibition; Potency, µM (top dose mostly 57.5 µM), for inactives: top-dose activity change, negative = inhibition, usual class: inhibitors;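 note: plate controls were vehicle for no effect and reference inhibitor for full effect; nearly all actives have a fitted effect of over 55% in size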
Target sequence (P08659 whole entry, looked up): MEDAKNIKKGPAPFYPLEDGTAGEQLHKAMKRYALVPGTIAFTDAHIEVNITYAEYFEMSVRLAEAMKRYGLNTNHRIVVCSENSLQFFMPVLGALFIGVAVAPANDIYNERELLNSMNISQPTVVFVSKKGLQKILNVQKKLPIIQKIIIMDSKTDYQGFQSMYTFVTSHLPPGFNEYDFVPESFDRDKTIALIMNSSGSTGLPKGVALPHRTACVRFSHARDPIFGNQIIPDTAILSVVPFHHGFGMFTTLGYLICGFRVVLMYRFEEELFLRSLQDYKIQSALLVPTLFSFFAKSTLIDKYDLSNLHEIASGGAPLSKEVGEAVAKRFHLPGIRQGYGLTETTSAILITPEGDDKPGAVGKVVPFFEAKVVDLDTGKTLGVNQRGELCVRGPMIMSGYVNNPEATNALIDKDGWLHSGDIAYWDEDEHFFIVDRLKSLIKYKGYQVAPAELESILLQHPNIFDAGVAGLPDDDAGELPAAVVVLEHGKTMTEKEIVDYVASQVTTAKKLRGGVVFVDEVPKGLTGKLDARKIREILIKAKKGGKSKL
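Purified P. pyralis luciferase, 10 nM final, with Km-level 10 uM D-luciferin and 10 uM ATP in 50 mM Tris acetate pH 7.5, 10 mM Mg acetate, 0.01% Tween-20, 0.05% BSA; 6-point qHTS titration about 60 µM downward; luminescence read.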
SMN2 splice up – qHTS Assay for Enhancers of SMN2 Splice Variant Expression | HEK293 SMN2-luciferase splicing reporter, luminescence, 30-36 h | Potency, µM (doses to about 46.1 µM), for inactives: at the highest dose activity change, positive = activation, most hits filed as activators | 210,000 compounds, 2.8% hits; note: % of control where 0% means no effect; nearly all actives have a fitted effect of over 55% in size
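qHTS luciferase splicing reporter: luminescence rises when SMN2 exon 7 is included in transfected HEK293 cells. Compound exposure lasted 30-36 h at 37C, with 4.5 mM final sodium butyrate as control, followed by a ONE-Glo read.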
ELG1 repair inh – qHTS screen for small molecules that inhibit ELG1-dependent DNA repair in human embryonic kidney (HEK293T) cells expressing luciferase-tagged ELG1; Potency, µM (doses to about 46.1 µM), inactives show at the highest dose activity change, negative = inhibition, most hits filed as inhibitors; 330,000 compounds, 2.3% hits; HEK293T ELG1-luciferase reporter, luminescence, 16 h; DNA damage induced by 5-fluorouridine; note: % is set by controls: 0 for no effect and ±100 for the full control effect; nearly all actives have a fitted effect of over 55% in size
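5-Fluorouridine DNA damage + compound/DMSO, 2,000 cells/well, 16 h, 37 °C/5% CO2. ONE-Glo, 30 min RT, luminescence. Readout = decrease in reporter signal.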
* marks the source's active call; other numbers are inactive results; ? = inconclusive; . = no result given; [ ] = remark or other dose. Calls come from the whole dose curve; as a rule, active = well fitted curve in the direction sought with a large enough effect; inconclusive = small, poorly fitted or top-dose-only effect, or another doubt; inactive = no such curve, though single readings can be large; an effect the other way counts as inactive or inconclusive. Potency is the fitted concentration of half-maximal effect.

SMILES	Rab9 promoter act	ELG1 genotox	NPC1 prom act	FLuc counter	SMN2 splice up	ELG1 repair inh
COc1ccc2nc(SCC(=O)C(C)(C)C)[nH]c2c1	2.2µM*	15µM*	2µM*	?	.	?
CCOC(=O)CN1C(=O)C(C)(C)Oc2ccc(C(=O)Nc3ccccc3)cc21	13%	2%	12%	?	.	13µM*
COc1ccc(CCNC(=O)c2nn(C)c3c2CS(=O)(=O)c2ccccc2-3)c(OC)c1	0%	-16%	-8%	-2%	.	23µM*
C=C(NC(=O)C(=C)NC(=O)c1csc(C2=NC3c4csc(n4)C4NC(=O)c5csc(n5)C(C(C)(O)C(C)O)NC(=O)C5CSC(=N5)C(=CC)NC(=O)C(C(C)O)NC(=O)c5csc(n5)C3(CC2)NC(=O)C(C)NC(=O)C(=C)NC(=O)C(C)NC(=O)C(C(C)CC)NC2C=Cc3c(C(C)O)cc(nc3C2O)C(=O)OC4C)n1)C(N)=O (configuration not stated)	.	.	.	.	-35%	.
CCCCN(CC)C(=O)c1nn(C)c2c1CSc1ccccc1-2	.	.	.	6%	.	.
O=C(CCc1nc2ccccc2s1)OCC(=O)c1ccccc1	22%	13%	14%	19µM*	18%	?
Cc1cc(NC(=O)/C=C/c2ccco2)ccc1NC(=O)c1ccccc1	10%	0%	0%	?	.	9%
O=C(COC(=O)c1ccc([N+](=O)[O-])cc1)NC12CC3CC(CC(C3)C1)C2	.	0%	.	.	.	0%
COc1ccc(-c2ccc(-c3noc(-c4ccccc4OC)n3)c(OC)n2)cc1	3%	7%	0%	0%	-16%	-26%
COc1ccc2[nH]c(-c3ccc(C)cc3)cc(=O)c2c1	2.5µM*	2.9µM*	?	1.5µM*	1.3µM*	?
CCCn1nnc(NC(=O)c2ccc(-c3ccccc3)cc2)n1	2.5µM*	?	2.5µM*	9.5µM*	?	?
O=C(COc1ccccc1C(=O)O)Nc1nc2ccc([N+](=O)[O-])cc2s1	4%	0%	1%	?	.	-6%
COc1ccc(N2CCN(c3nc4c(C)cccn4c(=O)c3/C=C(\C#N)C(N)=O)CC2)cc1	-2%	-4%	-1%	-1%	.	13µM*
COC(=O)c1ccc(/C=N/Nc2nc(C)c(C)s2)cc1	0.45µM*	-7%	0.35µM*	1.1µM*	.	?
Cc1ccc(C)c(C(=O)COC(=O)CCN2C(=O)C3C4CCC(C4)C3C2=O)c1 (configuration not stated)	2%	2%	-5%	12µM*	.	-14%
C=CCc1ccc(OCC(O)CN2CCc3ccccc3C2)c(OC)c1 (configuration not stated)	1%	-4%	-1%	-20%	.	-12%
COc1ccc2c(c1)c1c(c(=O)n(-c3cccc(Cl)c3)c(=O)n1C)n2C	.	.	.	6%	.	.
CCn1c2ccccc2c2cc(NC(=O)COC(=O)c3ccc(NC(=O)CC#N)cc3)ccc21	-1%	23µM*	-2%	14%	.	?
Cc1cccc(OCc2ccc(-c3nc(C#N)c(NCc4cccnc4)o3)o2)c1	.	.	.	-9%	.	.
CC(=O)Nc1ccc(-c2nc3ccc(NC(C)=O)cc3o2)cc1	2µM*	?	2.5µM*	?	.	?
CSc1ncc(CN2CCC(C(=O)Nc3cccc(-c4cscn4)c3)CC2)cn1	-3%	-13%	-3%	-2%	.	23µM*
Cc1nnc(SCc2cccc(CSc3nnc(C)s3)c2)s1	?	?	?	?	9%	?
CC(=O)Nc1ccc(NC(=O)C2(C)CC2(Cl)Cl)cc1 (configuration not stated)	-6%	3%	-8%	-4%	8%	7%
CCN(CCNC(=O)C1CCN(S(=O)(=O)c2cccc3cccnc23)CC1)c1ccccc1	-2%	-34%	0%	14%	9%	8%
COc1ccccc1OCCNC(=O)c1ccc2c(c1)CCC2	?	13µM*	?	15µM*	.	?
SMILES	Rab9 promoter act	ELG1 genotox	NPC1 prom act	FLuc counter	SMN2 splice up	ELG1 repair inh
O=C(Cc1ccccc1Cl)Nc1nc2ccccc2[nH]1	21%	5%	19%	-10%	.	?
CCN(CC)CCCNC(=O)c1cc(-c2ccc3c(c2)OCO3)on1	0%	4%	0%	-10%	.	?
NC(=O)C1CCN(c2nc(-c3ccc4c(c3)OCO4)cs2)CC1	.	.	.	19µM*	.	.
O=C(Nc1ccc2c(c1)OCO2)Nc1ccccc1F	0.5µM*	0.92µM*	0.45µM*	2.4µM*	.	?
Cc1ccc(NC(=O)N/C=C/c2ccco2)cc1C	18%	0%	27%	11µM*	-3%	?
O=C(c1cc(COc2ccc(F)cc2Cl)on1)N1CC[C@@H]2CCCC[C@H]2C1	-2%	-1%	-6%	-11%	.	20%
CSc1nc2ccc(NC(=O)c3ccc(Cl)s3)cc2s1	2.8µM*	?	2µM*	1.9µM*	.	?
CCOc1ccc(OCCC(=O)NNC(=O)c2ccccc2Cl)cc1	-3%	-7%	-5%	0%	.	16%
Cc1cccc(NC(=O)c2c(NC(=O)C(F)(F)F)sc3c2CCCCC3)c1	.	.	.	13µM*	-64%	.
O=C(Nc1nc2ccccc2[nH]1)c1ccc(F)cc1	0.32µM*	?	0.45µM*	1.1µM*	14µM*	?
C/C=C\C=C/C(=O)Nc1cccc(C2=NOC3(C2)C[C@@H](C(N)=O)N(C(=O)c2ccccc2)C3)c1 (some centres not stated)	21%	5%	3%	17µM*	.	23%
O=C(/C=C/c1ccccc1Cl)N1CCOCC1	4%	13%	23%	?	.	?
Cc1ccc(Nc2ncccc2C(N)=O)cc1[N+](=O)[O-]	3.5µM*	?	?	12µM*	14µM*	?
CC(=O)n1cc(N(C(=O)CCl)c2ccc(Cl)cc2)c2ccccc21	-57%	-19%	-40%	-1%	.	?
CCSC1=NN2CCS(=O)(=O)N=C2S1	0%	6%	-15%	-1%	-2%	5%
C/C(=N\NC(=O)c1ccccc1)c1ccc2c(c1)OCO2	2.8µM*	18µM*	?	15µM*	27%	?
COc1ccc(S(=O)(=O)N2CCOCC2)cc1NC(=O)CN1CCCc2ccccc21	.	-2%	.	.	.	?
